Assay in all cases: DAPPL (digital affinity profiling via proximity ligation, sequencing); 10 mM Tris-HCl pH 7.5, 50 mM NaCl, 1 mM DTT, 4% glycerol, room temperature, 30 min; GST-TFs on glutathione beads, 16-mer random dsDNA library, 0.1% formaldehyde crosslink after washing; high values mean tight binding
In one test the target is T1, FEV (Homo sapiens, UniProt Q99581 1-238).
T1 sequence: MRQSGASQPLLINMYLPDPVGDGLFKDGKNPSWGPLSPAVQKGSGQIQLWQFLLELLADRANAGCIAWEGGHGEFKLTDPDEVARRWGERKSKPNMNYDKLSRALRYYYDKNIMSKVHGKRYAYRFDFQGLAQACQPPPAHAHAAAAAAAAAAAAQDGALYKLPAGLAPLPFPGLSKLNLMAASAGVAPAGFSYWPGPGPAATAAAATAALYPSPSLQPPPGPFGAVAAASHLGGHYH
Conditions: protein: recombinant; tags: N-terminal GST; dsDNA, one strand shown. Put shortly:
(§1)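 Yeast served to express human transcription factors as GST fusions, which were then captured on glutathione beads and labelled with DNA barcodes. Pooled with a tag-only sample, they were incubated with 200 nmole of a 16-mer random double-stranded DNA library for 30 min at room temperature in Tris/NaCl/DTT/glycerol buffer, washed, crosslinked with 0.1% formaldehyde, ligated by proximity, amplified by PCR and sequenced. Dividing each hexamer's read frequency for a factor by its frequency for the tag-only sample gives the binding signal.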

The target of the next test is ETV5 (Homo sapiens, UniProt P41161 1-510). Conditions: protein: recombinant; tags: N-terminal GST; dsDNA, one strand shown. Put shortly: as §1
Chain of ETV5 (P41161 whole entry): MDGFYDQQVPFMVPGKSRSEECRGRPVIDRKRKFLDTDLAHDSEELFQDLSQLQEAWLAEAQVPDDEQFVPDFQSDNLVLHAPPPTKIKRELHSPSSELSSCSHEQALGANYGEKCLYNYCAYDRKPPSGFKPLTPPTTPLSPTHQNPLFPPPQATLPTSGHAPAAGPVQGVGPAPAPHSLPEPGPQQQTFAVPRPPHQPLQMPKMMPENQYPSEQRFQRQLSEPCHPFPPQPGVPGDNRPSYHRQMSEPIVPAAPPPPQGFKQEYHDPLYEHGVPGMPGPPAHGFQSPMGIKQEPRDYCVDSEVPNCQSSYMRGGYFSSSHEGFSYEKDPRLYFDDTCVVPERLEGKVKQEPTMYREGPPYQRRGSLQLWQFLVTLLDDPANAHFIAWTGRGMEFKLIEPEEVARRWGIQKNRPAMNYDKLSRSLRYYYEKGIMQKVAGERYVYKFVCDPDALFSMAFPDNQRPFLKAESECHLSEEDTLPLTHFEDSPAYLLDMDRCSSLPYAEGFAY
Another test concerns the target HSF1 (Homo sapiens, UniProt Q00613 1-529). Conditions: protein: recombinant; tags: N-terminal GST; chain copies: 3; dsDNA, one strand shown. Put shortly: as §1
The next test concerns the target T2, SPIC (Homo sapiens, UniProt Q8N5J4 1-248).
T2 sequence: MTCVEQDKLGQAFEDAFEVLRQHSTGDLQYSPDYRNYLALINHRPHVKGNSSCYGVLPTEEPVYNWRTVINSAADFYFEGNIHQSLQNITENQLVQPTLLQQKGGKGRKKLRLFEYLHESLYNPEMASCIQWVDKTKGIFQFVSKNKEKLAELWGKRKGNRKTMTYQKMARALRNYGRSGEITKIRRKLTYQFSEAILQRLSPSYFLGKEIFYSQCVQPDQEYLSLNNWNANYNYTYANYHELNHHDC
Conditions: protein: recombinant; tags: N-terminal GST; dsDNA, one strand shown. Put shortly: as §1

The next test has as its target ELF4 (Homo sapiens, UniProt Q99607 1-663). Conditions: protein: recombinant; tags: N-terminal GST; dsDNA, one strand shown. Put shortly: as §1
The target in another test is T3, ELK4 (Homo sapiens, UniProt P28324-2 1-405).
T3 sequence: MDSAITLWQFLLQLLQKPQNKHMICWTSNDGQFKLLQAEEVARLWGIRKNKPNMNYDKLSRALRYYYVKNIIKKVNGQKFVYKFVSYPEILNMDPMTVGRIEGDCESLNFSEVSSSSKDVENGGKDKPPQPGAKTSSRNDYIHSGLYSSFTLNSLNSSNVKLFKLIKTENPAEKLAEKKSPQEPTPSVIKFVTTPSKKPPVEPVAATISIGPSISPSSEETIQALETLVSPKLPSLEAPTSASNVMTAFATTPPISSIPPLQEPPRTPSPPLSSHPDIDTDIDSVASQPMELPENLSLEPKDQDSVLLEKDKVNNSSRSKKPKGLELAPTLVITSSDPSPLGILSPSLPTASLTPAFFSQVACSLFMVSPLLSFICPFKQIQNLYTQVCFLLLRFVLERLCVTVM
Conditions: protein: recombinant; tags: N-terminal GST; dsDNA, one strand shown. Put shortly:
as §1

A further test deals with T4, ETV2 (Homo sapiens, UniProt O00321 1-342).
T4 sequence: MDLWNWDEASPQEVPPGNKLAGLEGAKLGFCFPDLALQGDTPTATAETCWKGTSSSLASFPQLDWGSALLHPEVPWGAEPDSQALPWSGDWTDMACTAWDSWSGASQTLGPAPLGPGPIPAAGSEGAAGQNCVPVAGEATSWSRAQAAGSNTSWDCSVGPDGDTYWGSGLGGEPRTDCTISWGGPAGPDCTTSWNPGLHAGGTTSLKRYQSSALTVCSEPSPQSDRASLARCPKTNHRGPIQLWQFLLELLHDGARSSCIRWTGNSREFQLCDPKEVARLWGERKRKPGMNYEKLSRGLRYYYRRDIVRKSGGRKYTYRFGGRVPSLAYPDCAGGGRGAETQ
Conditions: protein: recombinant; tags: N-terminal GST; dsDNA, one strand shown. Put shortly: as §1

Another test has as its target T5, ELF3 (Homo sapiens, UniProt P78545 1-371).
T5 sequence: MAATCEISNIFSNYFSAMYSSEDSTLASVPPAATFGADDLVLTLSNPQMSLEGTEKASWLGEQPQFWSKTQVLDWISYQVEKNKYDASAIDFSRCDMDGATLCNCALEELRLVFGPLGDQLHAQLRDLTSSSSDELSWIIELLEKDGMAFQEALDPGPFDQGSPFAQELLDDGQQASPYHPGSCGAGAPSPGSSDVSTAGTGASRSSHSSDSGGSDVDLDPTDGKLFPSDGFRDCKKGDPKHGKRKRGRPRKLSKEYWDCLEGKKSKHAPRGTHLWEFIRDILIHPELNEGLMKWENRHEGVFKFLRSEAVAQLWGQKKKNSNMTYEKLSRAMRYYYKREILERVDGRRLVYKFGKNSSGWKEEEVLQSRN
Conditions: protein: recombinant; tags: N-terminal GST; dsDNA, one strand shown. Put shortly: as §1

Another test deals with CRX (Homo sapiens, UniProt O43186 1-299). Conditions: protein: recombinant; tags: N-terminal GST; dsDNA, one strand shown. Put shortly:
as §1

The next test deals with ETV1 (Homo sapiens, UniProt P50549 1-477). Conditions: protein: recombinant; tags: N-terminal GST; dsDNA, one strand shown. Put shortly:
as §1

The target in the next test is T6, ERF (Homo sapiens, UniProt P50548 1-548).
T6 sequence: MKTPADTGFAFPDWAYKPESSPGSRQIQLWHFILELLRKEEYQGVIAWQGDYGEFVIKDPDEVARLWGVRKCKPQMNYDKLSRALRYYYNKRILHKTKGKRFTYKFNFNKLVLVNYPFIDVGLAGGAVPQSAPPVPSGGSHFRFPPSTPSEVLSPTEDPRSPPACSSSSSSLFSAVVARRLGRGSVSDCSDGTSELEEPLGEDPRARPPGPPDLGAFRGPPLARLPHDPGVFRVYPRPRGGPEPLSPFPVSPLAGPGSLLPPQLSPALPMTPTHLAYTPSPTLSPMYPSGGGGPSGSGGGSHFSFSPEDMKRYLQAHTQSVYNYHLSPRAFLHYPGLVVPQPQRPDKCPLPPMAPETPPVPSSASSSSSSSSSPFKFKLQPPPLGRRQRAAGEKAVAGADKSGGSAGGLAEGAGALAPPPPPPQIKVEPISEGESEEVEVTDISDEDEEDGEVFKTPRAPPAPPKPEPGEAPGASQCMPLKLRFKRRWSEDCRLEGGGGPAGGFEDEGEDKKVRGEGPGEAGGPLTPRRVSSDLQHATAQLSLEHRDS
Conditions: protein: recombinant; tags: N-terminal GST; dsDNA, one strand shown. Put shortly: as §1

The target in a further test is T7, ETV3L (Homo sapiens, UniProt Q6ZN32 1-361).
T7 sequence: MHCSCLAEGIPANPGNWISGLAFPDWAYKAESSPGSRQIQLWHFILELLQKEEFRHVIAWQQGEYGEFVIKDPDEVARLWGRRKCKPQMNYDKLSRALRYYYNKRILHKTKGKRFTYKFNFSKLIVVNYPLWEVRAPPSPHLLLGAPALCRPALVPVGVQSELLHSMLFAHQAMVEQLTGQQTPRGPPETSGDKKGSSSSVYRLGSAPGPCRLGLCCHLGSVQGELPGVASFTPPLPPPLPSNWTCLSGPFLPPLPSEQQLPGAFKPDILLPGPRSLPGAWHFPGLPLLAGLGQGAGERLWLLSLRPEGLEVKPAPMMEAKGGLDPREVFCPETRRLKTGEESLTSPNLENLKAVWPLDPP
Conditions: protein: recombinant; tags: N-terminal GST; dsDNA, one strand shown. Put shortly: as §1

The next test has as its target T8, ETS2 (Homo sapiens, UniProt P15036 1-469).
T8 sequence: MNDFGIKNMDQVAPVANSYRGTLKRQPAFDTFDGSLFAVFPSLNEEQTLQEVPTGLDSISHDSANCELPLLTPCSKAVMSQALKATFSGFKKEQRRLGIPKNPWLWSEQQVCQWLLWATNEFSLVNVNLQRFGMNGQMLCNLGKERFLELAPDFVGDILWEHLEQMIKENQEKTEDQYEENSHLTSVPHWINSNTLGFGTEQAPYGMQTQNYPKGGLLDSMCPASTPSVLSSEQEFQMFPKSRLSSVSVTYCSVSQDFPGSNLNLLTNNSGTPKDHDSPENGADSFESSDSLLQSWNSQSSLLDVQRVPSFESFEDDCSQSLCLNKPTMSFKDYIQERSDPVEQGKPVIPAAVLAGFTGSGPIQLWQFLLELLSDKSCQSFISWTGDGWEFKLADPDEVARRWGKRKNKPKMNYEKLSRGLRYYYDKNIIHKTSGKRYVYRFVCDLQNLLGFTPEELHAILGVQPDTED
Conditions: protein: recombinant; tags: N-terminal GST; dsDNA, one strand shown. Put shortly:
as §1

A further test deals with T9, SPDEF (Homo sapiens, UniProt O95238 1-335).
T9 sequence: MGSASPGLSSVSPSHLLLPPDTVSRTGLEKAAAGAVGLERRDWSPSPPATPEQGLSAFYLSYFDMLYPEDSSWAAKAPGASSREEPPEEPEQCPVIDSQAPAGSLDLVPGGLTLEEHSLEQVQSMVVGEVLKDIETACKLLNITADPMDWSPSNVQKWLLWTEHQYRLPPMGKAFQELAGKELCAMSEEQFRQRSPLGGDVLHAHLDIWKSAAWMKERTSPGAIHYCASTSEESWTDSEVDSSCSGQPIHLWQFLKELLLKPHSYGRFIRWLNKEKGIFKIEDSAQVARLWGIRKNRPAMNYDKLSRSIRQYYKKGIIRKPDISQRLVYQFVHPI
Conditions: protein: recombinant; tags: N-terminal GST; dsDNA, one strand shown. Put shortly: as §1

The target of another test is T10, ETV7 (Homo sapiens, UniProt Q9Y603 1-341).
T10 sequence: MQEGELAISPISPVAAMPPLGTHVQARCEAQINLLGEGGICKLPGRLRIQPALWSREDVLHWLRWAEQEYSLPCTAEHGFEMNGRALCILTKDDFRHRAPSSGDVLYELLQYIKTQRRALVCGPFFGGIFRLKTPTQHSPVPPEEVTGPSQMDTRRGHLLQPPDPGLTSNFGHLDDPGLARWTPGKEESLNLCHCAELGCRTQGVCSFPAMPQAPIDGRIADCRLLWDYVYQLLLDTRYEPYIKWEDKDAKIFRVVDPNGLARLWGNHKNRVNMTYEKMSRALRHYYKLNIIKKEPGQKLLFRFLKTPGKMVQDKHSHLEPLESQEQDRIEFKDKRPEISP
Conditions: protein: recombinant; tags: N-terminal GST; dsDNA, one strand shown. Put shortly: as §1

A further test deals with T11, ELF5 (Homo sapiens, UniProt Q9UKW6-2 1-255).
T11 sequence: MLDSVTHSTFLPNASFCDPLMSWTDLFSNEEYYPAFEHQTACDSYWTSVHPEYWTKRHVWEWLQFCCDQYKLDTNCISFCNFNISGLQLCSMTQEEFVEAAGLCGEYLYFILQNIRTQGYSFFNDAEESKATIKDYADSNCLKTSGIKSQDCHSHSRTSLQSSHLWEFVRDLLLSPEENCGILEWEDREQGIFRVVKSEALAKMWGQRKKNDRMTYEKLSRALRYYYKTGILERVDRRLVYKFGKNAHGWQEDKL
Conditions: protein: recombinant; tags: N-terminal GST; dsDNA, one strand shown. Put shortly:
as §1

The target in a further test is T12, ETV3 (Homo sapiens, UniProt P41162-2 1-143).
T12 sequence: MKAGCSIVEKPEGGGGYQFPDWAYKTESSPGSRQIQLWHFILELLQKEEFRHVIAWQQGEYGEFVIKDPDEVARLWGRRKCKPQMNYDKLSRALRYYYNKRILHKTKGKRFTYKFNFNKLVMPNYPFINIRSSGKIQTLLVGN
Conditions: protein: recombinant; tags: N-terminal GST; dsDNA, one strand shown. Put shortly:
as §1

For another test, the target named is ETV6 (Homo sapiens, UniProt P41212 1-452). Conditions: protein: recombinant; tags: N-terminal GST; dsDNA, one strand shown. Put shortly:
as §1

Chain of ETV1 (P50549 whole entry): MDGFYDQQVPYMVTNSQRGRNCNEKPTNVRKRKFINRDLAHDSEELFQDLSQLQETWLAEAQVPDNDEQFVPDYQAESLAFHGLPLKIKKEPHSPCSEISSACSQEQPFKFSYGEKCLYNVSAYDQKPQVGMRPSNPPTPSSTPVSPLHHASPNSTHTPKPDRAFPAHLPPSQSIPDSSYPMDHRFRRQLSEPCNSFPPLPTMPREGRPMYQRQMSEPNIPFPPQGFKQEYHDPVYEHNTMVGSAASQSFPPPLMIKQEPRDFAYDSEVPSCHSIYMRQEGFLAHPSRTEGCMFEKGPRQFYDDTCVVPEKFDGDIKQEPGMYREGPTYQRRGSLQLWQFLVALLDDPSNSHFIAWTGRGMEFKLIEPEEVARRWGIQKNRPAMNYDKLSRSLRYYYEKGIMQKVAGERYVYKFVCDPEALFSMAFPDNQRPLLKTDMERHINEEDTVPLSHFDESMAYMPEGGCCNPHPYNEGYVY
Chain of ELF4 (Q99607 whole entry): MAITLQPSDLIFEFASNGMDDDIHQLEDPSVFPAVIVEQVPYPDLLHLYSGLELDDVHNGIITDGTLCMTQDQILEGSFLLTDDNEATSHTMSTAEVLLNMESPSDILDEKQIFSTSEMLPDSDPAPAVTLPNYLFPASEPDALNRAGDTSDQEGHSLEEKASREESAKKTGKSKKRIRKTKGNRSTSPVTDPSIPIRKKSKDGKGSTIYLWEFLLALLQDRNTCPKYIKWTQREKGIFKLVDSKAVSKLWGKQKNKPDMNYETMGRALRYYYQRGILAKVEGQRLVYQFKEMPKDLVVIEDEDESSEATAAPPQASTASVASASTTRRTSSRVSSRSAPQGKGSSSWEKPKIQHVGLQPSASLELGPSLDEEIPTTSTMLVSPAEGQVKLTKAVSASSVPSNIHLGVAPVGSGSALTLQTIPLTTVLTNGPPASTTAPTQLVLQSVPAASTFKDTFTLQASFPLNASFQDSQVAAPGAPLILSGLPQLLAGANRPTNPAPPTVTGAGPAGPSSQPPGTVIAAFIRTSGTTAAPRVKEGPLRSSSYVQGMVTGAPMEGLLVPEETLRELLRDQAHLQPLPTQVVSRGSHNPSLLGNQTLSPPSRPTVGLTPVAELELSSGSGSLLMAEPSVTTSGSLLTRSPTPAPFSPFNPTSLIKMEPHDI
Chain of ETV6 (P41212 whole entry): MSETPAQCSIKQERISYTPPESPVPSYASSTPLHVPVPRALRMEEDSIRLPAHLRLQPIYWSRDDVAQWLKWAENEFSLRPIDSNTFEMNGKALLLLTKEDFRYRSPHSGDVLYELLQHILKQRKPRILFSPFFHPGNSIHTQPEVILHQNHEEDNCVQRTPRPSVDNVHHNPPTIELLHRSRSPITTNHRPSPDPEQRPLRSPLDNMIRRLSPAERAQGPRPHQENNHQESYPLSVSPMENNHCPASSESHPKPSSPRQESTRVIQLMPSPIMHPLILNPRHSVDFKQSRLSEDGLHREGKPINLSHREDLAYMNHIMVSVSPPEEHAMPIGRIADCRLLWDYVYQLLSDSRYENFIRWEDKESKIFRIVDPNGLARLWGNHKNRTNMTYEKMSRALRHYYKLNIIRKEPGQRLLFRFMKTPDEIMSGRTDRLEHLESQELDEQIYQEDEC
Chain of CRX (O43186 whole entry): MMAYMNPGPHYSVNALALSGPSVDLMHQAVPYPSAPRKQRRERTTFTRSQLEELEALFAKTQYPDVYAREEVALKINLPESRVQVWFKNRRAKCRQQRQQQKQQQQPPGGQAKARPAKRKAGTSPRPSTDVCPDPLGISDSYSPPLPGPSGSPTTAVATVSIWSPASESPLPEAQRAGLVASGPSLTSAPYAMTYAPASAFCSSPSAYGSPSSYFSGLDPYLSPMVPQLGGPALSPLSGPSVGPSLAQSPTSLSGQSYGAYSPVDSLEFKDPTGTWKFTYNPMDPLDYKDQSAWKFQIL
Chain of HSF1 (Q00613 whole entry): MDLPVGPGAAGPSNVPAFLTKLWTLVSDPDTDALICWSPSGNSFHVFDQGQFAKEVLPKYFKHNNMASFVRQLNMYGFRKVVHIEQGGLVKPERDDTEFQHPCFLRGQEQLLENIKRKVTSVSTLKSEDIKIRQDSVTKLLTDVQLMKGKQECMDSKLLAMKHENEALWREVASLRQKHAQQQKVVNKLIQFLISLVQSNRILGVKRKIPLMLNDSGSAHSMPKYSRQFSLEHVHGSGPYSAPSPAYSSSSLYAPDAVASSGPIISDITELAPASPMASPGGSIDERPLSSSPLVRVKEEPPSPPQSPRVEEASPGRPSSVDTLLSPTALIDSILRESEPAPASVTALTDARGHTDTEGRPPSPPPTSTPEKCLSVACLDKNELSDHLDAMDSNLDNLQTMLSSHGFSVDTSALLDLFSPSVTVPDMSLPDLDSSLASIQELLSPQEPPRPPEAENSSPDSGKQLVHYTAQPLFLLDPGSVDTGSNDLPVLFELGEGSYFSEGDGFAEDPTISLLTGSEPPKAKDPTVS

With TTGTGC, the binding signal was 1.18 fold enrichment (6-mer frequency, TF over GST control) with FEV; 1.17 fold enrichment (6-mer frequency, TF over GST control) with ETV5; 1.07 fold enrichment (6-mer frequency, TF over GST control) in the test with HSF1; 1.37 fold enrichment (6-mer frequency, TF over GST control) with SPIC; 1.13 fold enrichment (6-mer frequency, TF over GST control) in the test with ELF4; 1.23 fold enrichment (6-mer frequency, TF over GST control) with ELK4. For the same sequence, the binding signal in the test with ETV2 is 1.23 fold enrichment (6-mer frequency, TF over GST control); in the test with ELF3, 1.24 fold enrichment (6-mer frequency, TF over GST control); with CRX, 1.09 fold enrichment (6-mer frequency, TF over GST control); in the test with ETV1 it was 1.09 fold enrichment (6-mer frequency, TF over GST control); with ERF it was 1.31 fold enrichment (6-mer frequency, TF over GST control); in the test with ETV3L, 1.12 fold enrichment (6-mer frequency, TF over GST control). In addition, the binding signal with ETS2 is 1.17 fold enrichment (6-mer frequency, TF over GST control); in the test with SPDEF, 1.15 fold enrichment (6-mer frequency, TF over GST control); with ETV7 it was 1.08 fold enrichment (6-mer frequency, TF over GST control); with ELF5, 1.23 fold enrichment (6-mer frequency, TF over GST control); with ETV3, 1.15 fold enrichment (6-mer frequency, TF over GST control); in the test with ETV6 it was 1.23 fold enrichment (6-mer frequency, TF over GST control).

For the origin of these results see paper PMC7862700, “An all-to-all approach to the identification of sequence-specific readers for epigenetic DNA modifications on cytosine”.
